Among all 2,000 compounds or so, about 250 (12%) were called active. This excerpt belongs to a sample that is enriched for actives. Unmarked numbers belong to inactive results. Cut-off read from the data, not from the text of the source: active = hERG blockade below about -20% or above about 20%; inactive = in between.
Each compound was assayed against Voltage-gated inwardly rectifying potassium channel KCNH2 (Homo sapiens) (UniProt Q12809) (assay: modulators of KCNH2 ion channel function, cellular (AID 376;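 note: 0% = buffer alone and 100% = reference blocker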)). Conditions: hERG-expressing cells, channel activity single-concentration screen; concentration not given here.
Voltage-gated inwardly rectifying potassium channel KCNH2 (Homo sapiens), sequence (Q12809 whole entry, looked up): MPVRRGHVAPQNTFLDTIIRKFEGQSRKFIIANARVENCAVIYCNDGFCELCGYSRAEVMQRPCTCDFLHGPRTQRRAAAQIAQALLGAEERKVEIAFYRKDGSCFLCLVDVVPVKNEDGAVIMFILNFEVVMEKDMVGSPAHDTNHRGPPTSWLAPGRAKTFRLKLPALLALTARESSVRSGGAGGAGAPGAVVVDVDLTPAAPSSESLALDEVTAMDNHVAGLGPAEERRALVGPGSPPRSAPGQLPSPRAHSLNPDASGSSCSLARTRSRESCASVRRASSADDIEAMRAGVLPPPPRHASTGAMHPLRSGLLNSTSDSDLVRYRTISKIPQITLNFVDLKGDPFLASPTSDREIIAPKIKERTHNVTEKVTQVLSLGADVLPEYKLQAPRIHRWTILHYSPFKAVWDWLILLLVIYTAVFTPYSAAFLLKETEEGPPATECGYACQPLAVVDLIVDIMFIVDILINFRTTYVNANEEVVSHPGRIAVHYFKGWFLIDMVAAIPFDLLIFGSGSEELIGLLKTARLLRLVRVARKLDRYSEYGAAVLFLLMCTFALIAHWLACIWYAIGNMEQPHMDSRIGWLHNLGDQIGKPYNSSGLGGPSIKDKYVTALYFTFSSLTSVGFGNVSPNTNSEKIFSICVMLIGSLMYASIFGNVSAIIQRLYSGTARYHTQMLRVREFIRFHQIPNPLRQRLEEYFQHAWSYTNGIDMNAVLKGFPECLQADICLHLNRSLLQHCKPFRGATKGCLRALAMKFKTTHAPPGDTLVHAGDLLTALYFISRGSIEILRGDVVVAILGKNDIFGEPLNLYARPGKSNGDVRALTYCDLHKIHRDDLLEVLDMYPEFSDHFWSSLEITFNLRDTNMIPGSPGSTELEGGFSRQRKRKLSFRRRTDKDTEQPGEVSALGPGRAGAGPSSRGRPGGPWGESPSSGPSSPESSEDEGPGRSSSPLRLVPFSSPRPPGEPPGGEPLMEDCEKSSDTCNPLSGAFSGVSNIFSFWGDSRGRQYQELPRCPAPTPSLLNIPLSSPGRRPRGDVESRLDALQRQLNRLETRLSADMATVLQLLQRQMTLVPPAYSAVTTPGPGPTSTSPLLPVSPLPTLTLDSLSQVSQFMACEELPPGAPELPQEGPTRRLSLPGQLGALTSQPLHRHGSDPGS

In order of rising hERG blockade:
1. O=C(O)CSc1nc2ccccc2[nH]1  -15.3%
2. NC(=O)C1CCCN1Cc1ccc2c(c1)OCO2 (stereo not drawn)  -14.4%
3. Cc1ccc2c(c1)NC(c1ccc(C(=O)O)cc1)c1cccn1-2 (stereo not drawn)  -13.1%
4. CC(=NO)c1cccc[n+]1Cc1ccccc1  -12.2%
5. C[N+]1(C)CCc2cc(O)c(O)cc2C1Cc1ccc(O)c(O)c1 (stereo not drawn)  -10.5%
6. CCn1c2ccccc2c2nnc(NCCCO)nc21  -5.84%
7. O=C(O)CSc1ccccc1C(=O)O  -2.77%
8. CC(=O)Nc1cc(CN2CCCCC2)c(O)c2ncccc12  -2.13%
9. [N-]=[N+]=NC1C(O)C(CO)OC1n1cnc2c(N)ncnc21 (stereo not drawn)  -1.39%
10. CC1CC2C3CCC4=CC(=O)C=CC4(C)C3(F)C(O)CC2(C)C1(O)C(=O)COP(=O)(O)O (stereo not drawn)  -1.33%
11. NC(CSc1nc2ccccn2c1[N+](=O)[O-])C(=O)O (stereo not drawn)  -1.31%
12. S=C1SCN(C2CCCCCCCCCCC2)CN1C1CCCCCCCCCCC1  0.139%
13. CCOc1ccccc1Nc1ccc(N)cc1S(=O)(=O)O  0.163%
14. Cc1ccc(C(O)c2cnc(C)n2Cc2ccccc2)cc1 (stereo not drawn)  0.183%
15. O=C1c2ccccc2-c2ccc(NC(=O)C3CCCCC3C(=O)O)cc21 (stereo not drawn)  1.13%
16. NC(C(=O)O)C(O)c1cnc[nH]1 (stereo not drawn)  2.25%
17. CN(C)CCCNc1ncnc2nc[nH]c12  3.18%
18. c1ccc(CCCNc2nnnc3ccccc23)cc1  3.75%
19. O=C(O)c1cccc(N=Nc2c(S(=O)(=O)O)ccc3c2C(=O)c2ccccc2C3=O)c1O  6.27%
20. Cn1ncc2c(NCCc3ccccc3)nc(Cl)nc21  10%
21. CC12CCC(=O)C=C1CCC1C2CCC2(C)C(C(=O)Cn3cnc4c(=S)nc[nH]c43)CCC12 (stereo not drawn)  12.1%
22. O=C1c2ccccc2C(=O)c2c1ccc(N1C(=O)c3ccccc3C1=O)c2-c1c(N2C(=O)c3ccccc3C2=O)ccc2c1C(=O)c1ccccc1C2=O  15.5%
23. Nc1nc(N)c2[nH]c(CNc3ccc(C(=O)O)cc3)nc2n1  16.1%

`O=C1c2ccccc2C(=O)c2c1ccc(C(=O)O)c2-c1ccc2ccccc2c1` was tested, and the hERG blockade was 66.5% (active).
In the case of `O=C(O)C1CCCCC1C(=O)Nc1nc2ccccc2[nH]1` (stereo not drawn), the hERG blockade is reported as 28.5% (active).
For `COc1ccc(-c2csc3c2-n2cccc2C3=O)cc1`, the hERG blockade was 22.6% (active).
With `COc1ccc(CSC2=C(C#N)C(=O)NC3(CCCCC3)S2)cc1` the hERG blockade was -27.9% (active).
With `Clc1nc(NCCc2ccccc2)c2ncn(-c3ccccc3)c2n1` the hERG blockade was 34.7% (active).

From PubChem BioAssay AID376 (PDSP, 2006)
